# The entries come from a sample that favours hits as a whole.
# Tg IFNy HTS: T. gondii growth inhibition under IFN-gamma; AID 1259416; actives 3.8% (n = 69,000); activity change, negative = inhibition, % (no concentration beside the values); Toxoplasma gondii growth in IFN-gamma-treated host cells; hits give low values; in the data active = activity change below about -70%, passing the limit was not always enough;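 note: host cells are HeLa cells infected with Toxoplasma gondii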
# Numbers stand for hits; - = inactive; ! = a repeat was not active.
SMILES,Tg IFNy HTS
COCC(=O)N1CCC2(CC1)NC(=O)c1ccccc12,-
OCCN1CCN(CCCN2c3ccccc3Sc3ccc(Cl)cc32)CC1,-100!
CCn1ncc2c1C(COCC1CC1)N(C(=O)c1ccco1)CC2 (configuration not stated),-
O=C(Nc1cccc2c1CCCC2)C1CCCN1S(=O)(=O)c1ccc(Cl)cc1 (configuration not stated),-
COc1cc(C(F)(F)F)cc(C(F)(F)F)c1C(=O)NCc1cccs1,-81
Fc1cccc(CNc2nc(-c3nnc(-c4ccccc4)o3)nc3ccccc23)c1,-
O=C(c1cnc2ccccc2c1)N1CCC2(CC(=O)N(c3ccc(F)cc3)C2)C1 (configuration not stated),-
O=c1oc2ccccc2c2c1C(c1ccc3c(c1)OCO3)Nc1ccc3ccccc3c1-2 (configuration not stated),-
CC(C)S(=O)(=O)c1cscc1NC(=O)Nc1ccccc1,-
Cc1ccc2[nH]c3c(c2c1)CN(C)CC3,-
COc1ccc(OC)c(CN(C(=O)c2ccc(C)cc2)C2(C(=O)NCc3ccccc3)CCN(C(C)=O)CC2)c1,-
CCS(=O)(=O)N1CCN(C(=O)CN2CCC(c3csnn3)CC2)CC1,-
CCCNC(=O)c1nc(Nc2ccc(CC)cc2)c2ccccc2n1,-83.1
Cc1ccc(S(=O)(=O)N2CCC3(CC2)NCCN=C3NC2CCCCCC2)c(C)c1,-
C=CCN(Cc1ccc(SC)cc1)C(=O)C1CCOC1 (configuration not stated),-
CCOc1ccc(-c2nc(Cc3noc(-c4cccnc4)n3)c(C)o2)cc1,-
Cc1ccc2cccc(OCCNC(=O)c3cn[nH]n3)c2n1,-
CCOCc1ncn2c1CN(C(=O)c1ccoc1C)CC2,-
Cc1cccc(NC(=O)N2CCC[C@@]3(C(=O)N(C)C)CN(c4ccccn4)C[C@H]3C2)c1,-
COC(=O)c1cc(C)nc2c1c(=O)n(Cc1nc(-c3ccc(C(C)C)cc3)oc1C)c(=O)n2C,-
COCc1cnc2n1CCN(C(=O)C1CCOCC1)C2C (configuration not stated),-
O=C1Nc2cc(Cl)ccc2Oc2ccccc21,-
CCn1ccnc1Cn1ccnc1-c1ccc(N(C)C)nc1,-
Cc1cccc(CNC(=O)c2cc3cc(S(=O)(=O)N(C)C)ccc3n2Cc2ccncc2)c1,-
Nc1nccc2c1ncn2[C@@H]1O[C@H](CO)C(O)C1O (some centres not stated),-
SMILES,Tg IFNy HTS
Cc1ccnc(NS(=O)(=O)c2ccc(Cl)c(Cl)c2)c1,-
CCOC(=O)c1cc(C(N)=S)c(C)nc1C(F)(F)F,-78.7
COc1ccc(-c2nc(C)c(CCNS(=O)(=O)c3ccc4c(c3)CCCC4)s2)cc1,-
COc1ccc2c(c1)CC(C1CCOCC1)N(C(=O)CCc1cc(OC)no1)C2 (configuration not stated),-
CCc1ccccc1NC(=O)c1c(O)c2cccnc2n(-c2ccc(F)cc2)c1=O,-79
CSc1ccc(C2c3[nH]c4ccccc4c3CCN2C(=O)CCc2cccs2)cc1 (configuration not stated),-85
COc1ccc(-c2nc3c(s2)CN(S(=O)(=O)c2ccc(Cl)cc2)CC3)cc1,-
COc1ccc(-c2ccccc2[C@H]2[C@@H](CO)N(C(=O)NC3CCCCC3)[C@H]2C#N)cc1,-72.4
CCN(CC)Cc1cn2c(n1)CN(C(=O)c1cnc(C)cn1)CC2,-
CCc1ccccc1NC(=O)c1c(O)c2cccnc2n(-c2cccc(F)c2)c1=O,-104
COC(=O)c1cc(-c2ccccc2)oc1CN,-
C[C@@H]1CN([C@H](C)CO)C(=O)c2ccccc2-c2ccccc2CO[C@@H]1CN(C)C(=O)Nc1ccc(-c2ccccc2)cc1,-74
CCC(=O)N(C)Cc1ncc(C(=O)NCc2ccccc2)c(-c2cnc(C)cn2)n1,-
CCn1ncc(CN2CCCC(C(=O)c3cccc(C(F)(F)F)c3)C2)c1C (configuration not stated),-
OCC1(Cc2cccc(F)c2)CCN(c2cnccn2)CC1,-
Cc1ccc(C2(CNC(=O)CCn3c(=O)cc(C)c4ccccc43)CCOCC2)cc1,-
CCN1C(=O)CCc2cc(NC(=O)c3ccc4c(c3)OCO4)ccc21,-87
CCCCc1nc2ccccc2c(=O)n1NC(=O)c1c(O)c2ccccc2n(CCC)c1=O,-113.8
COc1ccccc1/C=C/CN1CCN(C)C(C(=O)O)C1 (configuration not stated),-
Cc1ccccc1-c1ccc2c(c1)O[C@@H](CN(C)C(=O)Nc1ccc(C(F)(F)F)cc1)[C@H](C)CN([C@H](C)CO)S2(=O)=O,-92
CCc1ccc(S(=O)(=O)N2CCc3nc(-c4ccc(OC)cc4)sc3C2)cc1,-
COc1ccccc1N1CCN(C(=O)c2cccs2)CC1,-
O=C1CCc2cc(S(=O)(=O)Nc3cc(C(F)(F)F)ccc3Cl)cc3c2N1CC3,-
COc1ccc(OC)c(CNC(=O)Cn2ncc3c(N4CCC(C)CC4)ncnc32)c1,-
O=C(Cn1c(=O)cc(-c2nc(C3CC3)no2)c2ccccc21)NCCc1ccc(Cl)cc1,-
SMILES,Tg IFNy HTS
COC(=O)c1c(NCCN2CCCc3ccccc32)c2cc(F)ccc2[nH]c1=O,-
CCc1ccccc1NC(=O)c1nc(Nc2ccc(C)cc2)c2ccccc2n1,-86.1
COc1cccc(C(=O)N2CCC(C)(C(=O)NCc3ccc(F)cc3F)CC2)c1,-
CCSc1nsc(NC(=O)CN2CCC(Oc3cccc(F)c3)CC2)n1,-
COc1ccc(CN(C)C[C@@H]2OCCCC[C@H](C)Oc3ccc(NC(=O)C4CCCCC4)cc3C(=O)N([C@H](C)CO)C[C@H]2C)cc1,-
Cc1cccc(-c2nnc(-c3nc(NC(C)c4ccccc4)c4ccccc4n3)o2)c1 (configuration not stated),-94
Cc1ncc(CN2CC=CC[C@@]3(C(=O)N4CCN(C)CC4)CCC[C@@H]23)cn1,-
Cc1ncsc1C(=O)N1CC2(CCCC2)c2cc(-c3ccc(C(N)=O)cc3)ccc21,-
CCOc1c(CN(C)c2ncnc3c2CCNC3)cccc1OC,-
CCCN1C(=O)CCc2cc(NC(=O)c3ccsc3)ccc21,-
CCCNc1nc(C(=O)OCC)nc2ccccc12,-
CCCC(NC(=O)CCc1nnc(-c2ccc(-c3ccccc3)cc2)o1)c1ccccc1 (configuration not stated),-
c1ccc2c(-c3cc(NC4CCNCC4)nc4[nH]ccc34)n[nH]c2c1,-75
CCCCc1c(C)[nH]c2ccccc2c1=O,-99
O=C(Nc1ccccc1Cl)c1nc(Nc2ccccc2)c2ccccc2n1,-
CCN1c2ccccc2-n2cccc2C12CCN(C(=O)Nc1ccccc1C(F)(F)F)CC2,-
OC1=C(O)c2nc3cc(C(F)(F)F)ccc3nc21,-
COc1ccc(-c2nc3c(s2)CN(C(=O)Nc2ccccc2OC)CC3)cc1,-
COCc1cncc2c1CCN(C(=O)c1ccc[nH]1)C2,-
FC(F)(F)c1sc(-c2nnc(-c3ccc(Cl)cc3Cl)o2)cc1-c1ccccc1,-
CN(C)c1cnc(-n2cc(NS(=O)(=O)c3ccc(C4CCCCC4)cc3)cn2)nc1,-
c1cc(-c2cc3ccccc3o2)cc(-n2cnnc2)c1,-
COC(=O)c1c(NCc2ccc(C)o2)c2cccc(Cl)c2[nH]c1=O,-

# Screening data from PubChem.
